Screens from PubChem BioAssay.
An excerpt weighted towards active compounds, which were near 2% of everything screened.
NPR1 activator = GC-A (human) enzyme activation. P16066. HEK293 GC-A cells, cGMP TR-FRET, EC30 ANP; 0% at EC30 ANP, 100% saturating ANP. activation, % at 10 µM. 370,000 compounds, 0.14% hits; in the data active = activation above about 40%
FAS-TE inh = FAS thioesterase (human) inhibition; P49327; recombinant FAS-TE, OMFH fluorogenic substrate, fluorescence endpoint; inhibition, % at 15 µM; 360,000 compounds, 0.67% hits; AID 602261;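 active = compounds whose normalised, plate-corrected inhibition of enzyme fluorescence in the single-dose primary screen is 50% or more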
ADAM10 inh = inhibits human ADAM10; inhibition, % at 7 µM; recombinant ADAM10, EDANS/DABCYL FRET peptide cleavage, 3 h; 370,000 compounds, 0.62% hits; AID 720582;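 active = inhibition above a per-campaign cutoff equal to the mean of compounds falling between control-based bounds plus 3 SD, cut at about 20% in these data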
ADAM17 inh = inhibitors of human ADAM17; P78536; recombinant ADAM17, EDANS/DABCYL FRET peptide cleavage; inhibition, % at 6.95 µM; 370,000 compounds, 0.83% hits; AID 720648;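 active = inhibition above the mean of compounds lying between control limits plus 3 SD, set per campaign, cut at about 8.5% in these data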
GC-B act = GC-B (human) receptor activation; 370,000 compounds, 0.11% hits; HEK293-GC-B cells, CNP EC30, cGMP TR-FRET; 0% at EC30 CNP, 100% saturating CNP; activation, % at 10 µM;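 active = activation at 10 µM reaching about 35% in either raw or pattern-adjusted values, limit read from the data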
ADAM10 counter = inhibits human ADAM10 in ADAM17 exosite counter-screen; shares compounds with ADAM17 inh; recombinant ADAM10, EDANS/DABCYL FRET peptide cleavage, 3 h; inhibition, % at 6.95 µM; 2,900 compounds, 47% hits; AID 743256;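 active = mean inhibition over the triplicate runs exceeds the activity threshold set in the earlier primary screen, cut at about 20% in these data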
ADAM17 confirm = confirmation of inhibitors of human ADAM17; shares compounds with ADAM17 inh; recombinant ADAM17, EDANS/DABCYL QFRET peptide cleavage; inhibition, % at 6.95 µM; 2,900 compounds, 65% hits; AID 743257;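 active = mean inhibition across replicates above the hit cutoff set in the primary screen, cut at about 8.5% in these data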
Of the large screens only hits and unclear results are named; the others gave an inactive call (follow-up assays come after a bar, where shown).

c1ccc(CCn2nnc(-c3ccc(N4CCOCC4)cc3)n2)cc1	none (no result: FAS-TE inh)
C[C@H]1CN([C@@H](C)CO)C(=O)c2cc(NC(=O)C3CCCCC3)ccc2O[C@H]1CN(C)Cc1ccc(-c2ccccc2)cc1	ADAM17 inh 11.3 | ADAM10 counter 31.5 | ADAM17 confirm 18.2
CC(C)(Oc1ccc(Cl)cc1)C(=O)OCC(=O)Nc1ncc(Cl)cc1Cl	ADAM17 inh 9.9 | ADAM10 counter inactive | ADAM17 confirm inactive
Cc1ccc(C(=O)N(Cc2sccc2C)C2CCS(=O)(=O)C2)cc1 (centres undefined)	none
Cc1ccc(CCNC(=O)CCCn2nc(C)c3c(C)n(-c4ccc(C)cc4)nc3c2=O)cc1	ADAM17 inh 11 | ADAM10 counter inactive | ADAM17 confirm inactive
C[C@H]1[C@@H]2C[C@@]3(O[C@H](c4ccc(C(F)(F)F)cc4)N=C3C[C@@H]1c1ccccc1)N(Cc1ccncc1)C2=O	none (no result: FAS-TE inh)
O=S1(=O)c2ccc(Br)cc2OC[C@H](Cc2ccccc2)N1Cc1cn(CCC2OCCO2)nn1	none (no result: FAS-TE inh)
CCc1csc(N2[C@H](CN(CCOC)S(=O)(=O)c3ccccc3[N+](=O)[O-])[C@H](c3ccccc3)[C@@H]2CO)n1	none (no result: FAS-TE inh)
COc1cccc(-c2nnc(SC(C(=O)c3c[nH]c4ccccc34)c3ccccc3)n2C)c1 (centres undefined)	none
CCOC(=O)c1ccc(NC(=O)Nc2ccc(OC)c(OC)c2)cc1	none
CN(C)S(=O)(=O)c1cc(NC(=O)COC(=O)Cc2cccc3ccccc23)ccc1Cl	ADAM17 inh 8.8 | ADAM10 counter 27 | ADAM17 confirm 17
C=CCSC1=C(C#N)C(c2ccccc2Cl)C(C(=O)c2cccs2)C(O)(C(F)(F)F)N1 (centres undefined)	ADAM17 inh 8.6 | ADAM10 counter inactive | ADAM17 confirm inactive
COC(=O)[C@]12C[C@H](CC(=O)N3CCN(C(=O)C4CC4)CC3)C(=O)N(Cc3ccco3)C1=C[C@H](C(C)(C)C)O[C@@H]2C	none (no result: FAS-TE inh)
CCC(CC)C(=O)Nc1cccc(C(=O)Nc2ccc(S(=O)(=O)Nc3ccc(C)cc3)cc2)c1	ADAM17 inh 8.8 | ADAM10 counter 22 | ADAM17 confirm 17
CCOc1ccccc1/C=N/NC(=O)Cc1csc(Nc2cccc(C(F)(F)F)c2)n1	none
O=C(COC(=O)c1ccc(O)cc1O)Nc1cc(-c2ccccc2)nn1-c1ccccc1	ADAM17 inh 8.8 | ADAM10 counter 24 | ADAM17 confirm 16
CC(O)CNc1nc2sc3c(c2c(=O)n1CCc1ccccc1)CCCCC3 (centres undefined)	none
N#Cc1ccc(-c2cccnc2)nc1SCc1ccc(Cl)c(Cl)c1	none
CCCCN1c2ccccc2N(CCCO)c2cc(C)nnc21	ADAM17 inh 9.8 | ADAM10 counter inactive | ADAM17 confirm inactive
CC1(C(=O)NS(=O)(=O)Cc2ccccc2)CCN1C(=O)C1(c2ccc(Cl)cc2)CC1 (centres undefined)	ADAM17 inh 9.6 | ADAM10 counter inactive | ADAM17 confirm inactive
Oc1ccc(/C=N/Nc2cc(N3CCCC3)nc(N3CCCC3)n2)cc1	none
CC(C)(C)c1ccc(C2(C)NC(=O)N(CC(=O)c3ccc[nH]3)C2=O)cc1 (centres undefined)	ADAM17 inh 11 | ADAM10 counter inactive | ADAM17 confirm inactive
